From PubChem BioAssay (NCATS)
“And” between values parts separate entries of the source, which are not always exact repeats. Equal entries are not always repeated. Records with an inconclusive call do not appear. More than one record can exist for a structure, and the calls need not agree. The source made the active and inactive calls. Calls come from the whole dose curve; as a rule, active = well fitted inhibition curve with a large enough effect; inconclusive = small, poorly fitted or top-dose-only effect; inactive = no such curve, though single readings can be large or run the other way.

Assay: Confirmatory qHTS for small molecule stabilizers of the endoplasmic reticulum resident proteome: Secreted ER Calcium Modulated Protein (SERCaMP) assay (AID 1508628); note: nearly all actives have a fitted effect of over 40% in size
Conditions: SERCaMP secreted luciferase ER calcium/proteostasis reporter; series mostly up to 76.3 µM; activity change, negative = decrease: at the top concentration
From the text: Assay Provider: Brandon K. Harvey Ph.D.
National Institute on Drug Abuse, National Institutes of Health, Baltimore, MD
Endoplasmic reticulum (ER) dysregulation is associated with human pathologies including neurodegenerative, cardiovascular, muscular, and diabetic conditions. Maintenance of ER calcium is critical for functions of the ER and its depletion can lead to loss of ER resident proteins, in a process termed exodosis. Therapeutic compounds capable of attenuating the redistribution of ER proteins under pathological conditions may slow or stop disease progression. To identify such compounds, we performed a quantitative high-throughput screen (qHTS) using the SERCaMP assay, which monitors secretion of ER resident proteins triggered by calcium depletion.
SERCaMP was initially developed as a reporter of ER calcium homeostasis using a Gaussia luciferase with a modified signal peptide and carboxy-terminus (GLuc-SERCaMP), modifications that confer secretion of the reporter in response to ER calcium depletion (Henderson et al., 2014). The assay was used to screen 9,501 compounds, including a collection of drugs approved by the FDA (US), EMA (EU), NHI (Japan), and HC (Canada) regulatory agencies (Huang et al., 2011). Since the SERCaMP reporter reflects the exodosis phenomenon (Trychta et al., 2018a), compounds identified in the screen have the potential to prevent exodosis by different mechanisms such as stabilizing ER calcium or augmenting ERS retrieval.
1. Henderson, M.J., Wires, E.S., Trychta, K.A., Richie, C.T., and Harvey, B.K. (2014). SERCaMP: a carboxy-terminal protein modification that enables monitoring of ER calcium homeostasis. Mol Biol Cell 25, 2828-2839.
2. Huang, R., Southall, N., Wang, Y., Yasgar, A., Shinn, P., Jadhav, A., Nguyen, D.T., and Austin, C.P. (2011). The NCGC pharmaceutical collection: a comprehensive resource of clinically approved drugs enabling repurposing and chemical genomics. Sci Transl Med 3, 80ps16.
3. Trychta, K.A., Back, S., Henderson, M.J., and Harvey, B.K. (2018a). KDEL Receptors Are Differentially Regulated to Maintain the ER Proteome under Calcium Deficiency. Cell Rep 25, 1829-1840 e1826.
SEQUENCE No. (1, 2, 3, etc.); […] (e.g., Cells, Incubation, Reagent, etc.); VALUE and DESCRIPTION.
1; Reagent; 5 uL; 1000 SH-SY5Y cells per wells
3; Compound; 23 nL; Control inhibitor / compound library
5; Reagent; 100 nM; Thapsigargin
7; Reagent; 1 uL; 0.5x coelenterazine
8; Detection; Luminescence; ViewLux imaging system
NOTES (numbers refer to sequence above)
1; SH-SY5Y human neuroblastoma cells stably expressing GLuc-SERCaMP (SH-SY5Y-GLuc-ASARTDL) cells were seeded in 1,536 well white tissue culture treated plates (Corning, Cat# 7464) in DMEM-high glucose-sodium pyruvate (ThermoFisher Scientific, Cat #10569) supplemented with 10% bovine growth serum (Hyclone), 10 U/ml penicillin (Gibco), 10 ug/ml streptomycin (Gibco), and 20 mM HEPES.
2; Assay plates were incubated for 5 hour at 37C in a humidified incubator containing 5% CO2.
3; qHTS libraries (23 nl, final concentrations of 1.53 uM, 7.67 uM, 38.3 uM) or controls (neutral control: DMSO, positive control: dantrolene) were added using a Kalypsis pin-tool Robotic System equipped with 1536 pinheads.
4; Cells were then incubated for 16 hours at 37C, 5% CO2.
5; Thapsigargin was added at 100 nM to deplete ER calcium stores.
6; Cells were incubated for 4 hour (37 °C, 5% CO2)
7; Gaussia luciferase in the medium was measured by adding 1 ul of 0.5x coelenterazine (final concentration 0.07x) prepared in Gaussia Luciferase Glow Assay Buffer (Pierce), without addition of the Cell Lysis Buffer Reagent.
8; Luminescence was measured using a ViewLux […] CCD imaging system (Perkin Elmer) equipped with clear filters. […] The same controls were also used for the calculation of the Z' factor, a measure of assay quality control, as previously described (Zhang et al., 1999). […]
% is set by controls: 0 for no effect and ±100 for the full control effect; potency is the fitted concentration of half-maximal effect.

Compound | activity change, negative = decrease | Potency
CN(C)c1ccc(N=NS(=O)(=O)O)cc1 | -9.73% [at 156 µM] (inactive) | –
COc1ccc(/C=C/C(=O)Nc2ccccc2C(=O)O)cc1OC | – | 39.8 µM (active)
O=C(O)Cc1ccc2c(c1)C(=O)c1ccccc1CO2 | -6.87% (inactive) | –
C=C[C@H]1CN2CC[C@@H]1C[C@@H]2[C@@H](O)c1ccnc2ccc(OC)cc12 | – | 31.6 µM (active)
N.N.N.N.N.N.N.N.N.N.N.N.N.N.O.O.[Ru+4].[Ru+5].[Ru+5] | – | 7.08 µM (active)
O=C(/C=C/c1ccc(O)c(O)c1)OCCc1ccccc1 | – | inactive and 4.47 µM (active)
C[N+]1(C)C2CC(OC(=O)[C@H](CO)c3ccccc3)CC1C1OC12 (some centres not stated) | -6.21% (inactive) | –
CNCC[C@H](Oc1ccc(C(F)(F)F)cc1)c1ccccc1 | 203% (inactive) | –
N#C/C(=C\c1c[nH]c2ccccc12)C(=O)c1ccc(O)c(O)c1 | – | 12.6 µM (active)
Cc1c(C(=O)O)c(O)cc2c1C(=O)c1c(O)c([C@@H]3O[C@H](CO)[C@@H](O)[C@H](O)[C@H]3O)c(O)c(O)c1C2=O | – | 44.7 µM (active)
Cc1ccc(C(=O)O[C@H](C(=O)O)[C@@H](OC(=O)c2ccc(C)cc2)C(=O)O)cc1 (tested in a mixture with another compound) | -4.33% (inactive) | –
Oc1cc(O)cc(/C=C/c2ccc(O)c(O)c2)c1 | -51.6% [at 156 µM] (inactive) | –
Oc1ccccc1O | – | 7.08 µM (active)
NC(=S)c1ccc[n+]([C@@H]2O[C@@H](COP(=O)([O-])OP(=O)(O)OC[C@H]3O[C@@H](n4cnc5c(N)ncnc54)[C@H](OP(=O)(O)O)[C@@H]3O)C(O)C2O)c1 (some centres not stated) | -14.1% (inactive) | –
CCCCCCCC/C=C\CCCCCCCC(=O)NCCO | – | inactive
O=C1CN(/N=C/c2ccc(-c3ccc([N+](=O)[O-])cc3)o2)C(=O)N1 | – | 11.2 µM (active)
CCCN(CC1CC1)c1nc(C)nc(Nc2c(Cl)cc(Cl)cc2Cl)c1Cl | 5.21% (inactive) | –
Cn1cc(C2=C(c3ccc(Cl)cc3Cl)C(=O)NC2=O)c2ccccc21 | – | 39.8 µM (active)
COc1cc(/C=C/C(=O)CC(=O)/C=C/c2ccc(O)c(OC)c2)ccc1O | -27.9% (inactive) | –
COc1cc(NC(C)CCCN)c2ncccc2c1 (configuration not stated) | -18% (inactive) | –
O=C(Nc1ccccc1)c1cc([N+](=O)[O-])ccc1Cl | 20.2% (inactive) | –
Oc1cc2c(cc1O)CN(C(=S)NCCc1ccc(Cl)cc1)CCC2 | – | 15.8 µM (active)
